BoNT A protease: BoNT/A light chain protease inhibitors, primary screen, biochemical, flow cytometry, MLPCN library; Botulinum neurotoxin type A light chain protease (Clostridium botulinum A str. ATCC 3502); multiplex microsphere protease substrate cleavage; inhibition, % at 10 µM; 360,000 tested, 0.17% active
GDH-TPI inh: GDH-TPI coupling enzyme inhibitors, primary screen, artefact control for M. tuberculosis FBA inhibitor project, biochemical, absorbance, full deck. AID 588335, 2011. inhibition, % at 4.8 µM. 360,000 tested, 1.2% active. GDH-TPI coupled enzyme counterscreen, NADH absorbance; in the data active = inhibition above about 30%
Anthrax LF prot: Bacillus anthracis LF protease inhibitors, primary screen, biochemical, multiplex microsphere, MLPCN library; Lethal factor (Bacillus anthracis), P15917; multiplex microsphere protease cleavage assay; inhibition, % at 10 µM; 360,000 tested, 0.12% active; AID 588501, 2011
BoNT F protease: BoNT/F light chain protease inhibitors, primary screen, biochemical, flow cytometry, MLPCN library. AID 588497, 2011. inhibition, % at 10 µM. Botulinum neurotoxin type F light chain protease (Clostridium botulinum). 360,000 tested, 0.22% active. Multiplex microsphere protease cleavage assay; in the data active = inhibition above about 35%, passing the limit was not always enough; inconclusive = no clear call, values can overlap the other calls
Mtb FBA inh: Mtb FBA enzyme inhibitors, primary screen, biochemical, fluorescence, strain H37Rv. inhibition, % at 1 µM. Fructose-bisphosphate aldolase (Mycobacterium tuberculosis (strain ATCC 25618 / H37Rv)), …. 360,000 tested, 2.3% active. purified M. tuberculosis FBA, fluorescence read-out. AID 588726, 2011; in the data active = inhibition above about 27%
Target sequence (P9WQA3 whole entry, looked up): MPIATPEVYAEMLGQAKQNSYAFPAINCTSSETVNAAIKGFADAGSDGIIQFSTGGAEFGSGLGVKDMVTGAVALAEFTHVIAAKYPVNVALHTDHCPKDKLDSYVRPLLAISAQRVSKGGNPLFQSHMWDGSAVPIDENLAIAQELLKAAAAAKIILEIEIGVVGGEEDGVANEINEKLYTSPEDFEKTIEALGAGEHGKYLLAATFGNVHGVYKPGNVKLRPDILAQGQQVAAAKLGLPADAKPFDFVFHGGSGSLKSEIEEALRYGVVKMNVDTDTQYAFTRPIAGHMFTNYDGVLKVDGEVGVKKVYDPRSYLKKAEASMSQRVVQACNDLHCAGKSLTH
Bead autofluor: flagged as autofluorescent in microsphere protease counterscreen; compound autofluorescence counterscreen, microsphere flow cytometry; active compounds read high; fluorescence intensity (concentration not given with the values); 360,000 tested, 3.1% active; AID 624483; in the data active = fluorescence intensity above about 16000; inconclusive = no clear call, values can overlap the other calls
Numbers stand for hits; - = inactive; ? = inconclusive; . = not tested or not shown; + = active, no number. Hits are enriched below; roughly 6.6% of the tested compounds scored in any of these assays. Cut-off read from the data, not from the text of the source, unless noted: active = inhibition above about 30%; inconclusive = no clear call, values can overlap the other calls; inactive = below that.

SMILES | BoNT A protease | GDH-TPI inh | Anthrax LF prot | BoNT F protease | Mtb FBA inh | Bead autofluor
COc1ccccc1C(=O)Nc1ccc2oc(-c3ccc(F)cc3)nc2c1 | - | - | - | - | - | 17405
Cc1ccc(-c2cc(-c3ccc(C)cc3)[n+](-c3ccc(C(=O)O)cc3)c(-c3ccc(C)cc3)c2)cc1 | - | - | - | - | - | -
CN(C)c1nc(NS(=O)(=O)c2ccc(Cl)cc2)nc(N(C)C)n1 | - | - | - | - | - | 16435
Cc1cc2c3c(c1)C1(SCC(=O)N1c1ccc(F)cc1)C(=O)N3C(C)(C)CC2C (stereo unspecified) | - | - | - | - | - | 18092
CCOC(=O)C1CCCN(C(=O)CN2C(=O)c3ccccc3S2(=O)=O)C1 (stereo unspecified) | - | - | - | - | - | -
Cc1ccnc(NC(=O)c2cccc(NC(=O)c3ccccc3C)c2)c1 | - | - | - | - | - | -
CCc1nnc(NC(=O)C2CCCN(c3nc(C)cc(C)n3)C2)s1 (stereo unspecified) | - | - | - | - | - | 18689
c1ccc(Cc2nnc3sc(-c4cccnc4)nn23)cc1 | - | - | - | - | - | 16689
Cc1cccc(NC(=O)c2cccc(N3C(=O)C4C5CCC(C5)C4C3=O)c2)c1C (stereo unspecified) | ? | - | - | - | - | 18603
Cc1cc(NC(=O)CSc2nnc(-c3cccnc3)n2C)no1 | ? | - | - | - | - | 21792
Cc1ccccc1N(CC(=O)N/N=C/c1ccc(N(C)C)cc1)C(=O)c1ccccc1 | - | 40 | - | - | - | -
Cc1ccc(-c2n[nH]c(=S)n2/N=C/c2ccc(C(=O)O)cc2)cc1 | - | - | - | - | - | -
CCc1ccc(NC(=O)c2cc(C)on2)cc1 | - | - | - | - | - | -
Fc1ccccc1CSc1ncnc2c1oc1ccccc12 | - | - | - | - | - | 19470
CCOC(=O)C(=O)C1=C(N2CCOCC2)/C(=C\c2ccc(F)cc2)CC1 | - | - | - | - | - | -
CCOC(=O)N1CCN(C(=O)c2ccc3c(=O)n(Cc4ccccc4OC)c(=S)[nH]c3c2)CC1 | - | - | - | - | - | 16581
CNc1oc(-c2ccc(Cl)cc2)nc1C#N | - | - | - | - | + | -
CN1CCN(c2nc3c(c(=O)[nH]c(=O)n3C)n2Cc2ccc(Cl)cc2)CC1 | - | - | - | ? | - | -
CC(C)(C)Cc1nc(-c2ccc(Cl)cc2)no1 | - | - | - | - | - | 21458
O=C(COC(=O)CCN1C(=O)/C(=C\C=C\c2ccccc2)SC1=S)Nc1ccc(Br)cc1 | 41.3 | - | - | - | - | -
Cc1ccc(Sc2cnn(-c3ccccc3)c(=O)c2Cl)cc1 | - | - | - | - | - | -
Cc1c(OCC(=O)N2CCC(C(N)=O)CC2)ccc2c3c(c(=O)oc12)CCC3 | - | - | - | - | - | -
Cc1c(OCC(=O)N2CCC(C(=O)O)CC2)ccc2c3c(c(=O)oc12)CCC3 | - | - | - | - | - | -
COc1ccc(-c2cn3cc(C)ccc3n2)cc1OC | - | - | - | - | 161 | -
Cc1nc2nc(Cc3ccccc3)nn2c(C)c1Cl | - | - | - | - | - | 22300
SMILES | BoNT A protease | GDH-TPI inh | Anthrax LF prot | BoNT F protease | Mtb FBA inh | Bead autofluor
O=C(Cn1nnc(-c2ccc(OCc3ccccc3F)cc2)n1)N1CCOCC1 | - | - | - | - | - | 22617
COc1ccccc1CN(Cc1cc2cc3c(cc2[nH]c1=O)OCCO3)Cc1nnnn1Cc1ccco1 | - | - | - | - | - | 23267
COc1ccc(/C=C(/NC(=O)c2ccc(Br)o2)C(=O)Nc2cccc(C(=O)O)c2)cc1 | - | 33.6 | - | - | - | -
CCS(=O)(=O)c1ccc(O)c(NC(=O)/C=C/c2ccc(Cl)cc2)c1 | - | 34 | - | - | - | -
COc1ccc(OC)c(C2C3=C(COC3=O)Nc3cc4c(cc32)OCO4)c1 (stereo unspecified) | - | - | - | - | - | 19754
COCCNC(=O)C(c1ccc(F)cc1)N(Cc1cccs1)C(=O)CCC(=O)Nc1ccccn1 (stereo unspecified) | - | - | - | - | - | -
O=C(O)C1CCCCC1C(=O)Nc1ccc(F)cc1F (stereo unspecified) | - | - | - | - | - | 20999
Cc1ccc(N(CC(O)CN2CCCCC2)S(=O)(=O)c2ccccc2)cc1 (stereo unspecified) | - | - | - | - | - | -
C=CCN1C(=O)CSc2ccc(C(=O)NCc3ccco3)cc21 | - | - | - | - | - | -
Cc1ccc(-c2ccc(/C=N/O)o2)cc1[N+](=O)[O-] | - | - | - | - | - | -
O=C(N/N=C/c1cccnc1)c1cccs1 | - | - | - | - | - | -
CCc1nc(NC(=O)c2sc(C)nc2C)sc1C(=O)OC | - | - | - | - | - | -
O=[N+]([O-])c1ccc(Cl)c(S(=O)(=O)N2CCCCCC2)c1 | - | - | - | - | - | -
COc1ccc(C(=O)OCC(=O)Nc2ccc(OC(F)F)cc2)c(OC)c1 | - | - | - | - | - | 16151
O=C(CNS(=O)(=O)c1ccccc1F)NNC(=O)c1ccc(Br)cc1 | - | - | - | - | - | -
CC(=O)Oc1ccc2cc(-c3cccnc3)c(=O)oc2c1 | - | - | - | - | + | -
NC(=O)c1ccc(/C=N/O)[n+](Cc2ccccc2)c1 | ? | 35 | - | ? | - | -
Cc1cc(=O)[nH]c(N/N=C/c2ccccc2Cl)n1 | - | - | - | ? | - | -
CC1ON=C(c2ccccn2)N(Cc2ccc3c(c2)OCO3)C1=O (stereo unspecified) | - | - | - | - | - | -
CC(O)c1ccc(Oc2cnccn2)cc1 (stereo unspecified) | - | - | - | - | 190 | -
COc1ccc(OCC(=O)Nc2cccc(OC)c2)cc1 | - | - | - | - | - | 17719
CC(=O)N1CCN(c2ccccc2NC(=O)COc2ccc(Br)cc2)CC1 | - | - | - | - | - | 23694
Cc1cc(OC(=O)c2c(Cl)cc(Cl)cc2Cl)nc(C)n1 | - | - | - | - | - | 16417
CCc1c(C)nc2ncnn2c1Nc1ccc(C(C)=O)cc1 | - | 40 | - | - | - | -
CCNC(=O)c1sc(-c2ccccc2)nc1C | ? | - | - | - | - | 21235
COC(=O)COc1cccc(-n2cnnn2)c1 | - | - | - | - | - | -
O=C(CN(C1CCCCC1)C1CCCCC1)N1CCc2ccccc2C1 | - | - | - | - | - | -
CC(C)C[C@H]1COc2cc(N3CC[C@H](O)C3)ccc2S(=O)(=O)N1 | - | . | - | - | . | -
O=C(NCc1ccccn1)c1cccc(S(=O)(=O)N2CCCCC2)c1 | . | - | . | . | - | .

Screens: PubChem BioAssay, several laboratories
